From PubChem BioAssay (NCI) come the findings set out here.

About 83,000 compounds went through this panel and 20% of them were active in at least one assay; those are over-represented in the sample as a whole.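 Note: values are percent growth. 100 is the growth of untreated cells, values between 100 and 0 indicate rising inhibition; between -100 and 0 indicates cell death.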 Unmarked numbers belong to inactive results. Activity calls are given as the source filed them. Rule for the calls: active = growth percent below 10; inactive = the rest.

Test systems include NCI-H23 lung; NCI-H226 lung; NCI-H322M lung; HOP-62 NSCLC; NCI-H460 lung; HOP-92 NSCLC; NCI-H522 lung; A549/ATCC NSCLC; 786-0 renal; COLO 205 colon; DU-145 prostate; MALME-3M melanoma; MDA-MB-231 breast; RXF 393 renal; SF-268 CNS; SF-295 CNS; SF-539 CNS; UACC-257 melanoma; M14 melanoma.
Assay in all cases: NCI-60 one-dose screen, 48 h (100 = growth as untreated, 0 = no growth, -100 = all killed)
Holding throughout (conditions): 10 µM unless noted

For the compound `CC[C@H]1[C@@H]2C=C[C@@H]3[C@H]4C/C=C\C(=O)NCCC[C@@H]5NC(=O)/C(=C(O)/C=C/[C@@H]4C[C@@H]3[C@H]2C[C@H]1C)C5=O`, the growth in the assay with NCI-H23 lung is 51%; with NCI-H226 lung, 1.14% (active); in the assay with NCI-H322M lung, 35.7%; in the assay on HOP-62 NSCLC it was -49.9% (active); in the assay on NCI-H460 lung it was -51.2% (active); in the assay with HOP-92 NSCLC it was -20.4% (active). The growth in the assay on NCI-H522 lung is 67.7%; with A549/ATCC NSCLC, 36.8%; in the assay on 786-0 renal, -80.9% (active); in the assay with COLO 205 colon, 66%; in the assay with DU-145 prostate it was -94% (active); in the assay on MALME-3M melanoma it was -6.22% (active). Also, the growth in the assay on MDA-MB-231 breast is -2.91% (active); with RXF 393 renal, -86.1% (active); in the assay with SF-268 CNS, -55.5% (active); in the assay with SF-295 CNS, -53.2% (active); with SF-539 CNS it was -20.8% (active); with UACC-257 melanoma, 23.4%. Also, the growth in the assay on M14 melanoma was -10.9% (active).

Turning to `COc1ccc(SC2c3ccc(O)cc3Oc3nc(N)c(C#N)c(N)c32)cc1` (configuration not stated), the growth with NCI-H23 lung is 93.3%; in the assay with NCI-H226 lung, 117%; with NCI-H322M lung, 79.2%; with HOP-62 NSCLC, 64.4%; with NCI-H460 lung it was 79.3%; in the assay on HOP-92 NSCLC, 112%. In addition, the growth in the assay on NCI-H522 lung is 86.3%; in the assay with A549/ATCC NSCLC it was 84.6%; with 786-0 renal it was 81.6%; in the assay with COLO 205 colon it was 115%; in the assay on DU-145 prostate, 93.1%; in the assay on MALME-3M melanoma, 99.3%. Further, the growth in the assay with MDA-MB-231 breast was 101%; with RXF 393 renal it was 122%; in the assay with SF-268 CNS it was 57.3%; with SF-295 CNS it was 76.8%; in the assay on SF-539 CNS, 52.1%; in the assay with UACC-257 melanoma, 106%. The growth with M14 melanoma was 105%.

Take `C=C1C(=O)O[C@H]2[C@H]1CC/C(COC(=O)c1ccc(C#N)cc1)=C\CC[C@@]1(C)O[C@@H]21`: the growth in the assay on NCI-H23 lung was 54.4%; in the assay with NCI-H226 lung, -0.563% (active); in the assay with NCI-H322M lung, 68.1%; in the assay with HOP-62 NSCLC it was 61.3%; in the assay on NCI-H460 lung, 53.7%; in the assay with HOP-92 NSCLC it was -35.8% (active). The growth was -89.6% (active) with NCI-H522 lung; 40.8% in the assay with A549/ATCC NSCLC; 22.9% in the assay with 786-0 renal; -77.7% (active) in the assay on COLO 205 colon; 18.4% in the assay on DU-145 prostate; -22.4% (active) in the assay on MALME-3M melanoma. In addition, the growth is 2.94% (active) in the assay on MDA-MB-231 breast; -47.7% (active) in the assay on RXF 393 renal; 56.8% with SF-268 CNS; 73.3% in the assay with SF-295 CNS; -32.3% (active) in the assay with SF-539 CNS; 52.2% in the assay with UACC-257 melanoma. Further, the growth in the assay with M14 melanoma is 15.6%.

For `COc1ccc(-c2cc3ccc(N(C)C)cc3nc2N)c(F)c1`, the growth was 19% in the assay with NCI-H23 lung; 48.2% with NCI-H226 lung; 66.9% in the assay on NCI-H322M lung; 40.3% in the assay with HOP-62 NSCLC; 31.9% in the assay on NCI-H460 lung; 19% in the assay with HOP-92 NSCLC. Further, the growth with NCI-H522 lung is 31%; with A549/ATCC NSCLC, 40.8%; in the assay with 786-0 renal, 48.3%; with COLO 205 colon, 12.2%; in the assay on DU-145 prostate it was 56.1%; with MALME-3M melanoma, 25.3%. The growth is 48.5% in the assay with MDA-MB-231 breast; 32.4% with RXF 393 renal; 56.5% in the assay with SF-268 CNS; 25.4% with SF-295 CNS; 49.1% with SF-539 CNS; 23.3% with UACC-257 melanoma. The growth with M14 melanoma is -60.5% (active).

With `COc1ccc(C(=O)Cn2cnc3c(Nc4cc(C(=O)Nc5ccc(N6CCN(CCO)CC6)cc5)ccc4C)ncnc32)cc1`, the growth is 98.2% in the assay with NCI-H23 lung; 96.9% in the assay on NCI-H226 lung; 101% in the assay with NCI-H322M lung; 97.3% in the assay on HOP-62 NSCLC; 108% with NCI-H460 lung; 121% in the assay with HOP-92 NSCLC. For the same compound, the growth in the assay with NCI-H522 lung was 87.8%; with A549/ATCC NSCLC, 108%; in the assay with 786-0 renal it was 98.5%; in the assay on COLO 205 colon, 104%; in the assay on DU-145 prostate it was 105%; with MALME-3M melanoma, 116%. Moreover, the growth in the assay with MDA-MB-231 breast is 110%; with RXF 393 renal it was 113%; in the assay with SF-268 CNS, 98.6%; in the assay with SF-295 CNS, 93.2%; in the assay on SF-539 CNS it was 98.2%; in the assay on UACC-257 melanoma, 104%. For the same compound, the growth in the assay with M14 melanoma was 95.3%.

In the case of `C=C1C(=O)O[C@H]2[C@H]1CC/C(COC(=O)c1ccccc1)=C\CC[C@@]1(C)O[C@@H]21`, the growth in the assay with NCI-H23 lung is 45%; in the assay on NCI-H226 lung, -37.2% (active); in the assay on NCI-H322M lung, 59.3%; with HOP-62 NSCLC it was 36.6%; in the assay with NCI-H460 lung, 38%; in the assay on HOP-92 NSCLC, -41.9% (active). Further, the growth in the assay on NCI-H522 lung is -77.7% (active); in the assay with A549/ATCC NSCLC, 23.3%; in the assay with 786-0 renal, -59.2% (active); with COLO 205 colon, -64.7% (active); in the assay on DU-145 prostate, 6.11% (active); in the assay on MALME-3M melanoma, -65% (active). Moreover, the growth with MDA-MB-231 breast was -37.1% (active); with RXF 393 renal it was -84% (active); in the assay with SF-268 CNS, 41%; in the assay on SF-295 CNS it was 60.8%; in the assay on SF-539 CNS, -65.5% (active); in the assay with UACC-257 melanoma, 30%. The growth in the assay on M14 melanoma was -31.9% (active).

For the compound `COc1cc(/C=C/C(=O)N2CCC=CC2=O)cc(OC)c1OC`, the growth was 62.3% in the assay with NCI-H23 lung; 109% with NCI-H226 lung; 84.3% in the assay with NCI-H322M lung; 82.8% with HOP-62 NSCLC; 76% in the assay on NCI-H460 lung; 28.9% in the assay on HOP-92 NSCLC. Further, the growth with NCI-H522 lung is -68.2% (active); with A549/ATCC NSCLC, 72.3%; with 786-0 renal, 29.5%; in the assay with COLO 205 colon it was 5.08% (active); in the assay on DU-145 prostate, 43.5%; with MALME-3M melanoma it was 10.5%. In addition, the growth in the assay with MDA-MB-231 breast was 45.9%; in the assay on RXF 393 renal, 9.03% (active); in the assay with SF-268 CNS, 85.1%; in the assay on SF-295 CNS, 94.1%; in the assay on SF-539 CNS, 29.6%; in the assay with UACC-257 melanoma it was 66.4%. Further, the growth in the assay on M14 melanoma was 55.7%.

Regarding `Cc1ccn2cc(Cc3cc(=O)oc4c3ccc3ccccc34)c(=O)nc2c1`, the growth with NCI-H23 lung was 96.6%; in the assay with NCI-H226 lung, 96.6%; with NCI-H322M lung, 101%; in the assay with HOP-62 NSCLC, 91.7%; in the assay with NCI-H460 lung, 106%; with HOP-92 NSCLC, 98.8%. Moreover, the growth with NCI-H522 lung is 75.1%; with A549/ATCC NSCLC it was 89.9%; with 786-0 renal, 95.5%; with COLO 205 colon it was 102%; in the assay on DU-145 prostate, 110%; in the assay with MALME-3M melanoma it was 99.8%. In addition, the growth in the assay on MDA-MB-231 breast was 97.6%; in the assay on RXF 393 renal it was 106%; in the assay with SF-268 CNS, 94.8%; in the assay on SF-295 CNS it was 96.1%; with SF-539 CNS it was 93.7%; in the assay on UACC-257 melanoma, 86.3%. In addition, in the assay with M14 melanoma, the growth is 96.8%.
